Sampled rows, rich in hits. Any-hit rate of the full collection: about 6.1%.
ERG-DNA inh: blocks human ERG Ets domain binding to DNA; Potency, µM (highest dose often 76.9 µM), for inactives: at the top dose FP activity, negative = inhibition, most hits filed as inhibitors; P11308; fluorescence polarization, His-ERG Ets domain / labelled DNA; actives 0.028% (n = 370,000); AID 624246; active means well fitted inhibition curve with a large enough effect in the polarisation, with a control signal flat; inconclusive means small, poorly fitted or top-dose-only effect, or effect the other way, or a change in a side signal; inactive means no such curve, though single readings can be large or run the other way; the % refers to the polarisation;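 further: polarization taken with two DNA probes labelled with fluorescein and Texas red; potency means the concentration at half of the fitted maximal effect; % of control where 0% means no effect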
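His-tagged ERG Ets domain (1 uM in the protein solution; 300mM KCl, 50mM Tris-HCl, 1mM EDTA, 1mM DTT, pH 7.5) received compound, then a probe mix of 5 nM fluorescein-DNA and 100nM Texas-615-DNA. Fluorescence polarization was read for both dyes.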
D1 ag: human D1 receptor agonism; P21728; activation, % at 2 µM; HEK293 T-REx D1 cells, calcium flux, agonist mode; actives 1% (n = 360,000); AID 504660; in the data active means activation above about 30%; further: 0% is about no effect
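Agonism was scored from calcium flux recorded over 180 s (1 read/s) after pintool compound addition, following a 10-cycle baseline. Cells were inducible force-coupled HEK293 TREx D1, plated overnight at 30 C and loaded with no-wash calcium dye.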
D1 antagonist: human D1 dopamine receptor antagonism | P21728 | HEK293 TREx D1 cells, calcium flux, dopamine EC80; stronger effect = lower value | activity change, negative = inhibition, % at 10 µM | actives 3.2% (n = 360,000) | AID 504652; in the data active means activity change below about -30%; further: on the % scale 0 is the no-effect control and ±100 the full control effect
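Inducible Hek293 Trex D1 cells (tetracycline, overnight, 30 C). Calcium dye 30–90 min RT. Antagonist mode: EC80 dopamine added after 180 s compound read.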
DRD3 agonist: activates the human D3 dopamine receptor. P35462. max activation, %. AID 652048. actives 0.58% (n = 410,000). D3R DiscoveRx beta-arrestin cells, luminescence, 90 min; in the data active means max activation above about 30%; further: 0% is about no effect
Target sequence (P35462 whole entry, looked up): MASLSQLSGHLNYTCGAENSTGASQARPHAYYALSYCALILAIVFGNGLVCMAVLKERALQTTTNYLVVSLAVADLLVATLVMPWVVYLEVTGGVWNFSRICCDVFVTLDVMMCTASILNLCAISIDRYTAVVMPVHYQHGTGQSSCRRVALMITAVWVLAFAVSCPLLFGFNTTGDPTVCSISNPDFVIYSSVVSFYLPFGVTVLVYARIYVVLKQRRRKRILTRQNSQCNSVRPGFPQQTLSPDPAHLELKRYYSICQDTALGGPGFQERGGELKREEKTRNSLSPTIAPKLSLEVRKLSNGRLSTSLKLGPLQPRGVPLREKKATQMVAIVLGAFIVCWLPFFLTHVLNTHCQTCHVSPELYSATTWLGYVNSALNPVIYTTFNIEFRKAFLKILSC
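Agonist-mode cell screen: cells plated at 1500/well and incubated overnight at 37 °C, then exposed to library compounds for 90 min at 37 °C. Detection reagent was added for 30–60 min at room temperature, and luminescence was read.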
D1 PAM: human D1 dopamine receptor positive modulation | HEK293 TREx D1 cells, calcium flux, dopamine EC20 potentiation | potentiation, % at 10 µM | actives 0.036% (n = 360,000) | AID 504651; in the data active means potentiation above about 30%; further: 0% is about no effect
D3 antag: blocks the human D3 dopamine receptor. P35462. D3R cells, DiscoveRx beta-arrestin luminescence, antagonist mode; stronger effect = lower value. max response, negative = inhibition, %. actives 2.5% (n = 360,000); in the data active means max response below about -50%; inconclusive means no clear call, values can overlap the other calls; further: on the % scale 0 is the no-effect control and ±100 the full control effect
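Cells plated overnight at 1500 cells/well, then exposed to library compounds with dopamine controls for 90 minutes at 37 degrees C. DiscoveRx reagent added for 30–60 minutes at room temperature; luminescence read, quantitative HTS format.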
* hit, by the source's call; ? = inconclusive; . = no result given.

SMILES	ERG-DNA inh	D1 ag	D1 antagonist	DRD3 agonist	D1 PAM	D3 antag
CCc1ccc(/C=C2/C(=O)N(c3ccccc3)C(=S)N2CC(=O)OC)s1	4%	10	2	3	6	-5
Cc1cccc(-c2noc(-c3ccc(NCc4ccco4)c([N+](=O)[O-])c3)n2)c1	-9%	22	-15	-9	2	.
COc1ccc(C2=NN(CCC(=O)NC3CCC(C)CC3)C(=O)CC2)cc1 (stereo unspecified)	-8%	0	15	4	22	-2
O=[N+]([O-])c1ccc(C2=NN(CCO)C(=Nc3ccc(OC(F)(F)F)cc3)SC2)cc1	9%	1	-14	10	-2	-56*
Nc1c(C(=O)c2ccccc2)sc2snc(SCC(=O)c3ccccc3)c12	4%	108*	7	-1	4	-26
Nc1c(C(=O)c2ccc(Cl)cc2)sc2c1c(=O)[nH]c(=O)n2-c1ccccc1	-4%	2	13	-12	0	-17
CC(=O)Nc1ccc(S(=O)(=O)Nc2ccc3c(c2)CCC3)cc1	3%	52*	-56*	2	-8	-10
COc1cccc(NC(=O)CCS(=O)(=O)c2cc3c(cc2Cl)NC(=O)CO3)c1	12%	0	-7	4	9	23
Cc1cc(OCC(=O)Nc2ccc(N3CCN(C(=O)c4ccco4)CC3)cc2)cc(C)c1Cl	0%	10	-21	55*	-1	53
COc1ccccc1-c1cccc([C@@H]2C[C@H]3[C@H](CON3C)CN2C(C)=O)c1	-4%	.	.	-8	.	0
COC(=O)C1=C(C)Nc2ncnn2C1c1ccc(OCc2ccccc2)cc1 (stereo unspecified)	-7%	4	-38*	3	-5	6
CCS(=O)(=O)N1CCC(C(=O)NCc2ccccc2OC)CC1	.	-1	-43*	8	-2	2
NS(=O)(=O)c1ccc(NC(=O)/C=C/c2ccc3c(c2)OCO3)cc1	4%	4	-48*	-3	8	2
Cc1ccc(CNC(=O)c2cnc3c(-c4ccc(F)cc4)c(C)nn3c2C)o1	-1%	2	-43*	6	-9	.
Cc1ccc(NC(=O)CN(C)C(=O)Cc2ccccc2F)cc1	-6%	1	-9	2	2	-18
O=C(CSCc1ccc(Cl)cc1)Nc1cc([N+](=O)[O-])ccc1O	2%	24	-24	-9	-5	0
COc1ccc(CN2C(=O)c3ccccc3C2(C)c2nc3ccccc3[nH]2)cc1 (stereo unspecified)	.	.	.	2	.	-29
CCCCn1nnnc1SCC(=O)Nc1sc2c(c1C#N)CCCC2	1%	1	0	6	-5	-10
O=C(CCCOc1ccccc1)Nc1cccc([N+](=O)[O-])c1	5%	1	-5	3	-2	-7
COc1cc(NC(=O)Cn2ncc3c([nH]c4ccc(C)cc43)c2=O)cc(OC)c1OC	2%	1	-9	5	0	.
COc1ccc(-c2noc(-c3ccc(NCc4ccco4)c([N+](=O)[O-])c3)n2)cc1OC	1%	-1	-41*	12	1	.
CC(C)(C)n1nnnc1C(c1ccnc2ccccc12)N1CCN(C/C=C/c2ccccc2)CC1 (stereo unspecified)	.	.	.	-10	.	2
COc1ccc(C(c2nnnn2-c2c(C)cccc2C)N2CCN(C/C=C/c3ccccc3)CC2)cc1 (stereo unspecified)	.	.	.	-16	.	-87*
O=C(c1ccccc1)c1ccccc1C(=O)N1CCN(Cc2ccccc2F)CC1	-6%	1	-3	-1	3	15
CCOC(N)=O	.	.	.	-4	.	.
CCOC(=O)C1(CCOC)CCN(C/C=C/c2ccccc2OC)CC1	3%	.	.	-15	.	-71*
COc1ccc(/C(C)=N/NC(=O)c2ccccc2N)cc1	-3%	0	-1	-7	-6	-1

Screening data (PubChem BioAssay)
